Bioassay records as filed in PubChem BioAssay.
This is a sample that favours compounds with a hit; in the whole collection about 2.4% have one here.
CHO-K1 Ca ag = counter-screen for M1 agonists: effect in parental CHO-K1 cells. hit rate 0.48% among 360,000. activation, % at 3 µM. Fluo-8 calcium fluorescence; scaled to maximal ATP response, vehicle zero. AID 602248; in the data active means activation above about 15%;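 further: untransfected CHO-K1 host cells lacking M1 receptor as counterscreen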
CHRM1 agonist = agonists of human M1 muscarinic receptor. P11229. CHO-K1 hM1, Fluo-8 calcium fluorescence, agonist mode; 0% DMSO, 100% acetylcholine EC100. activation, % at 3 µM. hit rate 0.33% among 360,000;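 active means activation above the run's mean compound activation plus 3 SD, cut at about 16% in these data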;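 further: peak over basal fluorescence ratio within a 140 s kinetic read after compound addition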
Target sequence (P11229 whole entry, looked up): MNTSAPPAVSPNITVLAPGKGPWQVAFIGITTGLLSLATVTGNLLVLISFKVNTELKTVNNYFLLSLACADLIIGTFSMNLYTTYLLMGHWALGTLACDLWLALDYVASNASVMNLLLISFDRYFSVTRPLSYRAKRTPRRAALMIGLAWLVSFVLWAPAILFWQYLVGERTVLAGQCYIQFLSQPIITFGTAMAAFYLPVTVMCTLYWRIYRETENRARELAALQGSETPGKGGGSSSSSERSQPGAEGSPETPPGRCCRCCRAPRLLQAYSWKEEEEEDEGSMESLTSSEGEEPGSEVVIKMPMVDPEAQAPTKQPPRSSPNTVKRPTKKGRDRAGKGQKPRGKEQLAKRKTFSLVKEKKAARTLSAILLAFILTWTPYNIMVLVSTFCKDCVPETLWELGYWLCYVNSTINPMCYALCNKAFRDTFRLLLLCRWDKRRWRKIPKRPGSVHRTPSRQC
CHO-K1 Ca antag = nonselective inhibitor or artifact in parental CHO-K1 cells | hit rate 0.6% among 360,000 | inhibition, % at 3 µM | ATP-induced calcium, Fluo-8 fluorescence;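 active means inhibition above a per-plate cutoff, the plate's mean sample inhibition plus 3 SD, cut at about 24% in these data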
M1 PAM = potentiates human M1 receptor response to acetylcholine. CHO-K1 hM1, Fluo-8 calcium fluorescence, ACh EC20; 0% = ACh EC20, 100% = maximal ACh. P11229. activation, % at 3 µM. hit rate 0.088% among 360,000; in the data active means activation above about 19%, passing the limit was not always enough
M1 antag = human CHRM1 antagonism. P11229. CHO-K1 hM1, Fluo-8 calcium fluorescence, ACh EC80 antagonist. inhibition, % at 3 µM. hit rate 1.3% among 360,000. AID 588852;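 active means percent inhibition above its own plate's cutoff, namely the mean of that plate's compound wells plus 3 SD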;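 further: peak over basal fluorescence ratio during 140 s after agonist addition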
M1 PAM parental = counter-screen for M1 PAMs: effect in parental CHO-K1 cells; hit rate 0.02% among 360,000; activation, % at 3 µM; AID 602247; ATP EC20, Fluo-8 calcium fluorescence; 0% at ATP EC20, 100% at ATP max;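 active means activation above the run cutoff, the mean activation of all test compounds plus 3 SD, cut at about 40% in these data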;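 further: peak over basal fluorescence ratio in a 140 s read after ATP addition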
Large screens that a line does not name were inactive.

CC(C)c1cccc(OCC(=O)Nc2ccc(S(=O)(=O)Nc3ccccn3)cc2)c1	none
OCCN1CCN(CC/C=C2/c3ccccc3CSc3ccccc32)CC1	none
CC(C[N+](C)(C)C)OC(=O)C1(c2ccccc2)CCCC1 (stereo not given)	M1 antag 92.9
CCOc1ccsc1C(=O)O	CHO-K1 Ca antag 29.9
NC(c1csc(NC(=O)Nc2ccc(OC(F)(F)F)cc2)n1)C1CCCCC1 (stereo not given)	none
Cc1c(C)n(CCO)c2ncnc(Nc3ccc(F)cc3)c12	M1 antag 43.5
C[N+]1(CCn2ccc3ccccc32)CCCCC1	M1 antag 42.2
CN1CCCCC1(C)C(=O)NCc1ccc(F)cc1 (stereo not given)	CHO-K1 Ca antag 25.5
CCN(c1ccccc1)S(=O)(=O)c1cc(C(=O)OC2CCOC2=O)ccc1C (stereo not given)	none
CCOC(=O)N1CCN(S(=O)(=O)c2ccc(Cl)cc2)CC1	none
COc1cc(/C=C/C(=O)OC(C)C(=O)Nc2c(C)n(C)n(-c3ccccc3)c2=O)ccc1O (stereo not given)	none
COc1cccc(CC2(CO)CCN(S(=O)(=O)N(C)C)CC2)c1	none
COc1c(Br)cc(Br)cc1/C=N/NC(=O)c1ccncc1	CHO-K1 Ca ag 15.3
CC(C)Oc1ccc(OCCCN2CCCCCC2)cc1	M1 antag 36
O=C(/C=C/c1cccc(Cl)c1)NCc1ccccc1	M1 antag 41
CC1(C(=O)Nc2cnc3ccccc3c2)CCN1Cc1ccc2ccccc2c1 (stereo not given)	none
Cc1nc2cc(NC(=O)Nc3cccc4ccccc34)ccc2n1C	none
Cc1ccc2c(c1)C(=O)C(=O)N2Cc1ccc(Br)cc1	CHRM1 agonist 21
O=C(Cc1c(F)cccc1Cl)NNC(=O)c1ccncc1	none
c1ccc(-c2ccc(CN3CCN(c4ncccn4)CC3)cc2)cc1	CHO-K1 Ca antag 24.7
O=C(/C=C/c1ccc(S(=O)(=O)N2CCOCC2)cc1)NC(=S)Nc1ccc(Cl)cc1Cl	none
CN(C)S(=O)(=O)c1ccc2oc(SCC(=O)c3c(N)n(C4CC4)c(=O)[nH]c3=O)nc2c1	CHO-K1 Ca ag 20.4
CCOC(=O)c1c(-c2ccccc2)nnn1-c1nc(OCC)nc(N2CCCCC2)n1	CHO-K1 Ca antag 54
CC1(C)NC(=O)N(CC(O)COc2cc3ccccc3cc2C(=O)N2CCCCC2)C1=O (stereo not given)	none
CN(C)c1ccc(/C=C2\Oc3ccc(C#Cc4cccc(N)c4)cc3C2=O)cc1	CHRM1 agonist 29, M1 antag 35
C(=C\c1ccco1)/C=N/n1cnnc1	CHO-K1 Ca antag 26
O=C1C(CCCNC(=S)NCc2ccccc2)NC(=S)N1Cc1ccccc1 (stereo not given)	CHO-K1 Ca ag 19
O=C(C(Cc1ccccc1)N1C(=O)c2ccccc2C1=O)N1CCc2ccccc21 (stereo not given)	CHO-K1 Ca antag 26
COC(=O)[C@H](Cc1ccc(O)cc1)NC(=O)Cn1cnc2c(OCc3ccccc3)ncnc21	none
CC(C)(C)OC(=O)NCc1ccc(NC(=O)c2nc[nH]c2C(=O)NCCNC(=O)c2[nH]cnc2C(=O)Nc2ccc(CNC(=O)OC(C)(C)C)cc2)cc1	none
COC(=O)C1CCN(S(=O)(=O)CCNC(=O)c2ccccc2)CC1	none
CCCCc1ccc(NC(=O)CSc2nc(=O)n(CCN(CC)CC)c3c2CCCC3)cc1	M1 antag 66
CC(C)CNC(=O)C1(C)CCCN1C(=O)c1c(Cl)cccc1Cl (stereo not given)	none
O=C(Nc1ccc2c(c1)OCCO2)C(CCc1ccccc1)N1CCC(Cc2ccccc2)CC1 (stereo not given)	none
Cc1ccc(CC(CC(=O)O)C(=O)NCc2ccccc2)cc1 (stereo not given)	none
CCN(CC)S(=O)(=O)c1cccc(NC(=O)/C=C/c2cccc([N+](=O)[O-])c2)c1	CHO-K1 Ca ag 15.6
CC(=O)Nc1ccc(OCC(=O)Nc2ccc(Cl)c(S(=O)(=O)N3CCOCC3)c2)cc1	M1 antag 36.8
CCOc1ccc(S(=O)(=O)N2CCN(C(=O)c3cc(C4CC4)nn3-c3ccccc3)CC2)cc1	CHO-K1 Ca antag 66, M1 antag 69
COc1cc(/C=C2\SC(=Nc3ccc(Cl)c(C(=O)O)c3)NC2=O)c(Br)c(Br)c1O	CHO-K1 Ca ag 42, CHRM1 agonist 51, CHO-K1 Ca antag 27
CC(C)COC(=O)N(C)C[C@H]1OCc2cnnn2CCCC(=O)N([C@H](C)CO)C[C@H]1C	none
O=C(O)c1ccc(CN2C(=O)c3ccc(Oc4ccc([N+](=O)[O-])cc4)cc3C2=O)cc1	none
CCC(c1ccc(O)cc1)C(CC)c1ccc(O)cc1 (stereo not given)	none
CCOC(=O)N1CCC(NC(=O)c2cccc3c2C(=O)N(Cc2cccnc2)C3)CC1	none
Cc1nc2ccccc2nc1OCC(=O)Nc1cc(C(F)(F)F)ccc1N1CCOCC1	none
Cc1ccc(-c2cn(-c3ccccc3)c3[n+]2CCCS3)cc1	none
COc1cccc(C(=O)NCC(=O)N2CCC3(CC2)NCCc2[nH]cnc23)c1	none
COc1cc(NC(=O)COc2cccc3c2OC(C)(C)C3)cc(OC)c1OC	CHO-K1 Ca ag 18
COc1ccc(C2(c3ccc(O)cc3O)CC(c3ccccc3Cl)NC(=S)N2)cc1 (stereo not given)	none
CC(C)C1CC(CCN)(c2ccccc2)CCO1 (stereo not given)	M1 antag 73.6
COc1ccc(-n2nc(C(=O)NCC(=O)N3CCN(Cc4ccc5c(c4)OCO5)CC3)c3ccccc3c2=O)cc1OC	M1 antag 41
CC(Oc1ccccc1)C(=O)N1CCN(c2ncccn2)CC1 (stereo not given)	none
Cc1sc2nc(CN3CCOCC3)nc(N3CCOCC3)c2c1C	none
NC(=O)CC(NC(=O)c1cccc(Br)c1)c1ccc(NC2CCN(Cc3ccccc3)CC2)c([N+](=O)[O-])c1 (stereo not given)	M1 antag 46
Cc1cccc(NC(=O)c2cc([N+](=O)[O-])ccc2N2CCOCC2)c1C	none
COc1ccccc1COc1cccn2c(N(C)C(=O)CCC3CCCC3)c(C)nc12	none
CCOC(=O)c1[nH]ncc1CN1CCCC(C(=O)c2cccc(OC(C)C)c2)C1 (stereo not given)	none
Cc1ccc(C)c(NC(=S)/C(=C(\[O-])c2ccc(Cl)s2)[n+]2ccccc2)c1	M1 antag 23
CC(C)c1ccc(OCCCCN2CCCCC2)cc1	M1 antag 60
CCCCn1c(-c2ccc(Cl)cc2)nc2c(=O)n(C)c(=O)[nH]c21	none
NC(=O)c1ccsc1NC(=O)COC(=O)Cc1c[nH]c2ccccc12	none
COc1ccc(OC)c(NS(=O)(=O)c2ccc(-n3cccn3)cc2)c1	CHO-K1 Ca antag 26
